Reference: PubChem BioAssay (NCI)
This is part of a sample that, as a whole, favours compounds with a hit. Of some 83,000 tested, about 20% had one in any assay.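 Activity criterion: percent growth below 10, measured after cells in 96-well plates were exposed to a single compound concentration for 48 hours.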 A number with no mark means an inactive call. The source made the active and inactive calls.

How the values were obtained:
Assay in all cases: NCI-60 one-dose screen, 48 h (100 = growth as untreated, 0 = no growth, -100 = all killed)
Conditions in all cases: 10 µM unless noted
[1] = system: HCT-15 colon
[2] = system: HT29 colon
[3] = system: SNB-75 CNS
[4] = system: SNB-19 CNS
[5] = system: U251 CNS
[6] = system: PC-3 prostate
[7] = system: SK-MEL-5 melanoma
[8] = system: UACC-62 melanoma
[9] = system: LOX IMVI melanoma
[10] = system: SK-MEL-28 melanoma

Compound | growth [1] | growth [2] | growth [3] | growth [4] | growth [5] | growth [6] | growth [7] | growth [8] | growth [9] | growth [10]
COC(=O)[C@H](C)NC(=O)NC(=O)NC(=O)CI | 51.4% | 67.2% | 112% | 108% | 96.9% | 86.7% | 99.5% | 41.2% | -66.2% (active) | 48%
FC(F)(F)c1cc(Nc2ccc3c(OCCCN4CCOCC4)cccc3n2)ccc1Cl | -39.8% (active) | -22.7% (active) | 40.8% | 35.9% | 9.5% (active) | 33.5% | 69.5% | 55.3% | -37.6% (active) | 41.9%
Nc1ccccc1-c1cc2c(c3c1[nH]c1ccccc13)CCCCC2 | 86.9% | 88% | 105% | 104% | 103% | 92.1% | 93.8% | 95.4% | 86.7% | 107%
O=C(/C=C/c1sc(Cl)nc1Cl)c1ccc(Br)cc1 | 32.4% | 91.2% | 95% | 90.6% | 60.1% | 95.5% | 89.2% | 95.3% | 5.31% (active) | 100%
Cc1ncc(C(=O)Nc2ccc(CN3CCN(C)CC3)c(C(F)(F)F)c2)cc1C#Cc1ccc(N)nc1 | 6.59% (active) | 18.1% | -57.3% (active) | 26.9% | 17.6% | 10.9% | -100% (active) | -70.2% (active) | -94.9% (active) | -46.2% (active)
CCC12CCC[N+]3([O-])CCC4(C(=Nc5ccccc54)C(O)(C(=O)OC)C1)C23 (stereo not given) | 108% | 98.3% | 92.7% | 102% | 108% | 87.8% | 116% | 103% | 100% | 94.5%
CC/C=C\C[C@@H](O)C/C=C1/C(=O)C=C[C@H]1C/C=C\CCCC(=O)OC | -31.3% (active) | -58.5% (active) | 90.8% | 33.7% | 8.72% (active) | -21.1% (active) | -82.2% (active) | -50.6% (active) | -69% (active) | -32.8% (active)
CCN(CC)c1ccc(C2=NN(C(C)=O)C(c3cc(OC)c(OC)c(OC)c3)C2)cc1 (stereo not given) | 12.8% | 8.86% (active) | 17.8% | 40.1% | 18.7% | 20.4% | 23.4% | 13.1% | 31.5% | 51.8%
CCN(CC)Cc1cc(Nc2c3ccc(Cl)cc3nc3ccc(OC)cc23)ccc1O | 34.1% | 11.8% | 103% | 57.2% | 57% | 78% | 85.5% | 103% | 24.9% | -5.73% (active)
CCOC(=O)/C=C1\S/C(=N\Nc2ccc([N+](=O)[O-])cc2[N+](=O)[O-])N(Cc2ccccc2)C1=O | 35.8% | 85.9% | 55.7% | 82.9% | 71.7% | 64.5% | 96.8% | 74.1% | 86% | 98.6%
CCCCCCCNC(=O)CCCNc1ncnc2c1ncn2-c1cccc(C(C)O)c1 (stereo not given) | 87.2% | 93.7% | 104% | 96.3% | 96.9% | 85% | 85.9% | 90.3% | 101% | 96.2%
CCN(CC)CCNC(=O)c1cn2ncnc(Oc3ccc(NC(=O)Nc4ccc(Cl)c(C(F)(F)F)c4)cc3)c2c1C | -65.2% (active) | -68.2% (active) | -27% (active) | -83.4% (active) | -78% (active) | -79.2% (active) | -99% (active) | -81.2% (active) | -98.8% (active) | -89.9% (active)
COc1cccc(-c2nc(-c3ccc(NC(=O)OC(C)C)cc3)[nH]c2-c2ccnc(Br)c2)c1 | 4.09% (active) | 18.3% | 23.6% | 40.3% | 32.7% | 17.5% | 21.9% | 9.86% (active) | 2.73% (active) | 37.7%
COc1ccc(/C=C2\Oc3cc(OCCN4CCC(Cc5ccccc5)CC4)ccc3C2=O)cc1OC | 33.5% | 21.7% | 80.8% | 92.6% | 70.9% | 78.1% | 42.7% | 74.4% | 7.25% (active) | 81.5%
N#Cc1c(-c2ccc(Cl)cc2)nc(NCCO)[nH]c1=O | 102% | 106% | 81% | 102% | 98.7% | 92.4% | 107% | 84.4% | 97.3% | 112%
CSc1ncccc1C(=O)OCC(=O)Nc1oc(C)c2c(C)n[nH]c(=O)c12 | 103% | 116% | 85.3% | 101% | 102% | 84.8% | 103% | 94.4% | 94.5% | 109%
COc1ccc(-c2[nH]c3ccc(OC)cc3c2/C=C(\C#N)S(=O)(=O)c2ccccc2)cc1 | 22.6% | 13.2% | 8.92% (active) | 31.1% | 24.8% | 24.8% | -25.5% (active) | 22% | 36.4% | 43.2%
COc1ccc(/C=C/c2c(C(=O)/C=C/c3ccc(Cl)cc3)c(C)nc3ccccc23)cc1 | -0.536% (active) | 13.6% | 50.6% | 25% | 19.4% | 29.2% | 39.2% | 33.7% | -62.2% (active) | 23.8%
COc1cc(C(=O)c2cc(C)c3[nH]c4ccc(C)cc4c3c2C)cc(OC)c1OC | 8.81% (active) | 10.6% | 39.7% | 52.2% | 19.2% | 23.4% | -42.3% (active) | 62.7% | 10.9% | 57.1%
CN(C)CCN1CCN(c2ncccc2C2Nc3ccccc3-n3cccc32)CC1 (stereo not given) | 101% | 101% | 88.3% | 106% | 105% | 102% | 104% | 105% | 99.9% | 105%
O=c1n(Cc2ccc3ccccc3c2)ccn1Cc1ccc2ccccc2c1 | 91.4% | 77.1% | 53.2% | 87.2% | 92.5% | 94.4% | 95.5% | 89.8% | 91.2% | 94.3%
Cc1ccc(/C=C2\Oc3ccc(O)c(O)c3C2=O)cc1 | 9.23% (active) | 87.8% | 32.5% | 37.9% | 20.2% | 43.3% | 47.3% | 45.3% | 16.9% | 53.6%
c1ccc2c(c1)Nc1ccncc1S2 | 99.7% | 90.5% | 86.3% | 107% | 102% | 91.2% | 93.3% | 96.8% | 85.8% | 128%
COc1ccc(-c2nn(C(=O)c3cc(OC)c(OC)c(OC)c3)c3cc(N)ccc23)cc1 | 4.67% (active) | 0.136% (active) | 39.6% | 34% | 12.3% | 25.8% | -15.8% (active) | 42.5% | 26.3% | 45.1%
Cc1nc2nc(SCC(=O)O)[nH]c2c(=O)[nH]1 | 103% | 96.8% | 110% | 92.5% | 96.8% | 96.6% | 100% | 96.4% | 95.3% | 106%
NC1CCN(c2nc(Nc3cccc(C(F)(F)F)c3)c3c(=O)[nH]ccc3n2)CC1 | -80% (active) | -16.3% (active) | -76.8% (active) | -14.3% (active) | -82.1% (active) | 19.3% | -96.2% (active) | -80.4% (active) | -94.2% (active) | -85.4% (active)
c1ccc(Cc2nn3cc(-c4ccccc4)nc3s2)cc1 | 95.1% | 94.9% | 102% | 103% | 107% | 93.7% | 101% | 82.6% | 86.2% | 109%
